From PubChem BioAssay (NCATS)
“And” between values parts separate entries of the source, which are not always exact repeats. Equal entries are not always repeated. Records with an inconclusive call do not appear. A number with no mark means an inactive call. The source made the active and inactive calls. The call rests on the fitted dose curve; in most records, active means well fitted curve in the direction sought with a large enough effect; inconclusive means small, poorly fitted or top-dose-only effect, or another doubt; inactive means no such curve, though single readings can be large; an effect the other way counts as inactive or inconclusive.

Columns and labels:
[1] = Viability qHTS for spleen associated tyrosine kinase inhibitor (SYKi) naive MV4-11 cells (AID 1963823); further: nearly all actives have a fitted effect of over 40% in size
In short: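 Seeding of 500 SYKi-naive MV4-11 cells per well onto pre-dispensed compounds preceded a 72 hr incubation at 37 C. Luminescent CellTiter-Glo signal, read after 10 min at room temperature, reflected viable cells.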

[2] = Viability qHTS for spleen associated tyrosine kinase inhibitor (SYKi) drug resistant MV4-11 cells (AID 1963824); further: nearly all actives have a fitted effect of over 35% in size
In short: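 SYK inhibitor-resistant MV4-11 AML cells, 500 per well, added to predispensed compounds and incubated 72 hr at 37 C, 5% CO2. Viability measured by CellTiter-Glo luminescence after 10 min at room temperature.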

[3] = Quantitative highthroughput screen to assess conditional lethalithy of NOMO1 cells grown in RPMI1640 with untreated serum (RPMI+s) (AID 1963876); further: nearly all actives have a fitted effect of over 35% in size
In short: (§1)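 Each medium arm—HPLM with 10% dialyzed FBS, or RPMI1640 with 5 mM glucose and 10% untreated or dialyzed FBS—was screened against an 11-point, 3-fold compound titration for 48 h at 37 °C, with CellTiter-Glo luminescence as endpoint.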

[4] = Quantitative highthroughput screen to assess conditional lethalithy of NOMO1 cells grown in RPMI1640 with dialyzed fetal bovine serum (RPMI+ds) (AID 1963877); further: nearly all actives have a fitted effect of over 30% in size
In short: as §1

[5] = Quantitative highthroughput screen to assess conditional lethalithy of NOMO1 cells grown in Human Plasma-Like Medium with dialyzed fetal bovine serum (HPLM+ds) (AID 1963878); further: nearly all actives have a fitted effect of over 35% in size
In short: as §1

[6] = Quantitative highthroughput screen to assess conditional lethalithy of P12 Ichikawa cells grown in Human Plasma-Like Medium with dialyzed fetal bovine serum (HPLM+ds) (AID 1963879); conditions: Potency: viability; further: nearly all actives have a fitted effect of over 35% in size
In short: as §1

[7] = Quantitative highthroughput screen to assess conditional lethalithy of P12 Ichikawa cells grown in RPMI1640 with dialyzed fetal bovine serum (RPMI+ds) (AID 1963880); conditions: Potency: P12-Ichikawa viability; further: nearly all actives have a fitted effect of over 35% in size
In short: as §1

[8] = Quantitative highthroughput screen to assess conditional lethalithy of P12 Ichikawa cells grown in RPMI1640 with untreated serum (RPMI+s) (AID 1963881); conditions: Potency: viability; further: nearly all actives have a fitted effect of over 35% in size
In short: as §1

[9] = Quantitative highthroughput screen to assess conditional lethalithy of SEM cells grown in Human Plasma-Like Medium with dialyzed fetal bovine serum (HPLM+ds) (AID 1963882); further: nearly all actives have a fitted effect of over 35% in size
In short: as §1

[10] = Quantitative highthroughput screen to assess conditional lethalithy of SEM cells grown in RPMI1640 with unreated serum (RPMI+s) (AID 1963883); further: nearly all actives have a fitted effect of over 35% in size
In short: as §1

[11] = Quantitative highthroughput screen to assess conditional lethalithy of SEM cells grown in RPMI1640 with dialyzed fetal bovine serum (RPMI+ds) (AID 1963884); further: nearly all actives have a fitted effect of over 35% in size
In short: as §1

[12] = Cellular viability qHTS for adrenocortical cancer (ACC) cell line SW-13 (AID 1963989); conditions: SW-13 ACC cells viability, CellTiter-Glo, 48 h; activity (max response): hits give low values; further: nearly all actives have a fitted effect of over 65% in size;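 on activity (max response): cells grown in serum-free medium with ITS supplement; on the % scale 0 is the no-effect control and ±100 the full control effect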
In short: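 SW-13 cells in ITS-supplemented serum-free DMEM were plated overnight, then exposed for 48 h at 37C to compound titrations (up to 46 uM final). Viability was read by CellTiter-Glo luminescence; four-parameter logistic fits gave IC50 and efficacy.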

[13] = Cellular viability qHTS for adrenocortical cancer (ACC) cell line NCI-H295R (AID 1963990); further: nearly all actives have a fitted effect of over 60% in size;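 on activity change, negative = viability loss: 0% = DMSO only wells and -100% = full killing with cytotoxic reference compound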
In short: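 Luminescent ATP read-out (CellTiter-Glo, 20 min RT) after 48 h drug exposure of NCI-H295R cells; a titration up to 46 uM final. Data normalized to doxorubicin (100% inhibition) and DMSO (0%); 4-parameter fit gives IC50, max response.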
Potency means the concentration at half of the fitted maximal effect.

| Structure (SMILES) | Potency [1] | Potency [2] | Potency [3] | Potency [4] | Potency [5] | Potency [6] | Potency [7] | Potency [8] | Potency [9] | Potency [10] | Potency [11] | Potency [12] | Potency [13] | activity (max response) [12] | activity change, negative = viability loss [13] |
| --- | --- | --- | --- | --- | --- | --- | --- | --- | --- | --- | --- | --- | --- | --- | --- |
| CC(C)c1cnn2c(NCc3ccccc3)cc(N[C@@H](CO)[C@H](O)CO)nc12 | 1.03 µM (active) and 332 nM (active) | 820 nM (active) and 263 nM (active) | 0.743 µM (active) | 0.743 µM (active) | 0.662 µM (active) | 1.32 µM (active) | 1.18 µM (active) | 1.05 µM (active) | 0.743 µM (active) | 0.59 µM (active) | 0.743 µM (active) | 0.891 µM (active) |  |  |  |
| CCN(CC)CCNC(=O)c1ccc2nc(-c3ccccc3)c(-c3ccc(CN4CCC(n5c(=O)[nH]c6ccccc65)CC4)cc3)nc2c1 | 2.06 µM (active) and 3.32 µM (active) | 2.59 µM (active) and 3.32 µM (active) | 8.33 µM (active) | 11.8 µM (active) | 2.35 µM (active) | 2.35 µM (active) | 2.64 µM (active) | 4.69 µM (active) | 0.166 µM (active) | 0.0526 µM (active) | 0.166 µM (active) | 6.31 µM (active) | 3.98 µM (active) |  |  |
| O=C(CCCCCCC(=O)Nc1ccc([C@H]2O[C@@H](CSc3nc(-c4ccccc4)c(-c4ccccc4)o3)C[C@@H](c3ccc(CO)cc3)O2)cc1)NO | 16.4 µM (active) | 18.4 µM (active) | 9.35 µM (active) | 9.35 µM (active) | 8.33 µM (active) | 4.69 µM (active) | 3.32 µM (active) | 4.69 µM (active) | 7.43 µM (active) | 7.43 µM (active) | 6.62 µM (active) |  |  | -9.54% | -23.6% [at 9.17 µM] |
